According to PubChem BioAssay (Tox21):
Inconclusive results are not listed. Active and inactive are the calls of the source. Unless noted, the call rests on the fitted dose curve; in most records, active means well fitted curve in the direction sought with a large enough effect in the repeat runs; inconclusive means weak or mixed curves; inactive means no such curve, though single readings can be large; an effect the other way counts as inactive or inconclusive.

Experiments:
[1] = qHTS assay to identify small molecule antagonists of the sonic hedgehog signaling (Shh) pathway (AID 1259369; calls by dose curve; further: nearly all actives have a fitted effect of over 45% in size)
Method in brief: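 Stable Gli1-Luc reporter NIH/3T3 clone; quantitative HTS in stimulated mode with conditioned medium. Luminescence measured after 24hr compound treatment at 37 C.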

[2] = qHTS assay to identify small molecule agonists of the androgen receptor (AR) signaling pathway in the presence of an antagonist - cell viability counter screen (AID 1259379);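 further: MDA-kb2 human breast cancer cells carrying an MMTV luciferase reporter; series mostly up to about 92 µM; nearly all actives have a fitted effect of over 25% in size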
Method in brief: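 Nilutamide-containing (3.0uM final) MDA-kb2 cultures, 3,000 cells/well, were treated with compounds across 15 concentrations. After 16 hr at 37C with no CO2, cell viability was determined by CellTiter-Fluor fluorescence in the luciferase assay wells.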

[3] = qHTS assay to identify small molecule agonists of the estrogen receptor beta (ER-beta) signaling pathway - cell viability counter screen (AID 1259380); further: nearly all actives have a fitted effect of over 30% in size
Method in brief: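 Steps: plate ER-beta-UAS-bla HEK293T cells, rest 6 hr; add compounds in DMSO; incubate 16 hr at 37C, 5% CO2; add FRET substrate 2 hr; add CellTiter-Glo, wait 30 min at room temperature; read luminescence.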

[4] = qHTS assay to identify small molecule antagonists of the estrogen receptor beta (ER-beta) signaling pathway - cell viability counter screen (AID 1259382);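 further: HEK293T cells carrying ER-beta-UAS-bla reporter stimulated with estradiol; series mostly up to about 92 µM; nearly all actives have a fitted effect of over 55% in size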
Method in brief: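 Viability is scored by CellTiter-Glo luminescence (30 min, room temperature) in ER-beta-UAS-bla HEK293T wells already read for reporter fluorescence. Compound exposure lasts 16 hr at 37C alongside 1nM 17-beta-estradiol in charcoal-stripped serum medium.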

[5] = qHTS assay to identify small molecule agonists or antagonists of the thyroid stimulating hormone receptor (TSHR) signaling pathway - wild type cell line counter screen (AID 1259384; calls by dose curve)
Method in brief: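 Counter screen in untransfected Hek293: compounds (15-point titration, triplicate) plus phosphodiesterase inhibitor Ro20-1724 added after 18 h plating; 30 min RT. Intracellular cAMP via competitive d2/cryptate immunoassay, 1 h incubation.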

[6] = target: Thyrotropin receptor (Homo sapiens) (UniProt P16473); experiment: qHTS assay to identify small molecule antagonists of the thyroid stimulating hormone receptor (TSHR) signaling pathway (AID 1259385; calls by dose curve; further: nearly all actives have a fitted effect of over 20% in size)
Sequence of Thyrotropin receptor (Homo sapiens) (P16473 whole entry, looked up): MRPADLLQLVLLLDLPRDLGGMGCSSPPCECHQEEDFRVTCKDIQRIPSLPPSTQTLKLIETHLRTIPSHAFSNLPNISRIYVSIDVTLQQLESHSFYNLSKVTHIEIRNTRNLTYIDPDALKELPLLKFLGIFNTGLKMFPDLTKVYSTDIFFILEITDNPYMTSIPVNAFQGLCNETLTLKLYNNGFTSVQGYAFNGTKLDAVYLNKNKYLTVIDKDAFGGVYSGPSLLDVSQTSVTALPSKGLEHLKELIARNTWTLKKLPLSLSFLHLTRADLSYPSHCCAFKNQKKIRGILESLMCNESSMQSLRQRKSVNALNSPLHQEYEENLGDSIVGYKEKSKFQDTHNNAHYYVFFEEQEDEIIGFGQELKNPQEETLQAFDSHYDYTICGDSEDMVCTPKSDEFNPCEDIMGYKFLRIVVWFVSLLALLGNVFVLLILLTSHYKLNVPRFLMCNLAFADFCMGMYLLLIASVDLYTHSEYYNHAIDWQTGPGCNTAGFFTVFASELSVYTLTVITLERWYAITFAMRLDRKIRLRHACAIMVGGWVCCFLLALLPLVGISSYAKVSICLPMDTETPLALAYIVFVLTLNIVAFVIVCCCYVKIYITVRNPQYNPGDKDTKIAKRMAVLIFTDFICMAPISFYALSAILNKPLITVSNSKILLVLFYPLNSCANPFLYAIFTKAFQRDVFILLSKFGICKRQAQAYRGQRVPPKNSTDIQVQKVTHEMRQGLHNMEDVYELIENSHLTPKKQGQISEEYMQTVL
Method in brief: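 Antagonist mode: compound-treated TSHR-expressing HEK293 cells were stimulated with 1.5 ng/mL TSH (final) in presence of Ro20-1724 for 30 min at RT. HTRF cAMP detection after 1 h; each compound tested at 15 concentrations, triplicate.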

[7] = qHTS assay to identify small molecule agonists of the estrogen receptor alpha (ER-alpha) signaling pathway in the presence of an antagonist - cell viability counter screen (AID 1259386);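 further: series mostly up to about 92 µM; cells exposed to compounds for 22 h at 37 °C before the viability read; nearly all actives have a fitted effect of over 30% in size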
Method in brief: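 In this counter screen, compound effects on VM7Luc4E2 viability were tested in the presence of the antagonist ICI-182,780 at 10.0nM final. Compounds were dosed at 15 concentrations, exposure lasted 22hr, and the CellTiter-Fluor signal was read.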

[8] = target: Progesterone receptor (Homo sapiens) (UniProt P06401); experiment: qHTS assay to identify small molecule agonists of the progesterone receptor (PR) signaling pathway (AID 1346784; calls by dose curve; further: nearly all actives have a fitted effect of over 30% in size)
Sequence of Progesterone receptor (Homo sapiens) (P06401 whole entry, looked up): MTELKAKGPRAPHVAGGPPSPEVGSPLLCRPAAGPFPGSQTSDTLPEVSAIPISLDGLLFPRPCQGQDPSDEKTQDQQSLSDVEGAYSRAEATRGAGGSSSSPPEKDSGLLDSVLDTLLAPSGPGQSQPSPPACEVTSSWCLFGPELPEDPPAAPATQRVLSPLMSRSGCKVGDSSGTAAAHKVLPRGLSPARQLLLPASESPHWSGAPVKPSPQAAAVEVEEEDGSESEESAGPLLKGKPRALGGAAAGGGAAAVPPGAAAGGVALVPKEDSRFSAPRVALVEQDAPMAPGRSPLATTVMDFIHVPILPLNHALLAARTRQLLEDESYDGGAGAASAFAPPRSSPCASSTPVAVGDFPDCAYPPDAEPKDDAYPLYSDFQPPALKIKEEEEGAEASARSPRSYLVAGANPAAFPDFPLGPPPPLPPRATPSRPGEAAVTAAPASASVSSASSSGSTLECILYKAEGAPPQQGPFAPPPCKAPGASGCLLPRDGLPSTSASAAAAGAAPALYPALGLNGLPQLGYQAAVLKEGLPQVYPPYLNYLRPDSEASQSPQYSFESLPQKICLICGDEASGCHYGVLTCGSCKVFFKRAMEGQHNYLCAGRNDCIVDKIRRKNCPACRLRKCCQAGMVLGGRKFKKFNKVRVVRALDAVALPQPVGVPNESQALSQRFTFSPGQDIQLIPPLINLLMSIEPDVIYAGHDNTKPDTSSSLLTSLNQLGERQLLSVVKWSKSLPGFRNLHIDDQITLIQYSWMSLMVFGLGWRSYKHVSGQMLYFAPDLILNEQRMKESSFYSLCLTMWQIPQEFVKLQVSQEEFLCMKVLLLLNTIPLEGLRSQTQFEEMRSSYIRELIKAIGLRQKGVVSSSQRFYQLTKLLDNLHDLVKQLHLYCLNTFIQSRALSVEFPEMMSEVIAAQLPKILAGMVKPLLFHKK
Method in brief: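 Fluorescence from LiveBLAzer B/G FRET substrate cleavage (2 hr, RT) reported PR activation in PR-UAS-bla HEK 293T cells treated 16 hr at 37C/5% CO2 with compounds; medium contained 2% charcoal-stripped FBS.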

[9] = target: Progesterone receptor (Homo sapiens) (UniProt P06401); experiment: qHTS assay to identify small molecule antagonists of the progesterone receptor (PR) signaling pathway (AID 1346795; active means well fitted inhibition curve with a large enough effect in the signal ratio in the repeat runs, not every such curve was filed as active; the % refers to the signal ratio)
Method in brief: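 Fluorescence intensity measured 2 hr after adding beta-lactamase FRET substrate to PR-UAS-bla HEK293T cells that had been co-treated 16 hr with compound and 1 nM R5020 (final concentration) in 2% charcoal-stripped FBS.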

[10] = qHTS assay to identify small molecule antagonists of the progesterone receptor (PR) signaling pathway - cell viability counter screen (AID 1346798); further: series mostly up to about 92 µM; nearly all actives have a fitted effect of over 50% in size
Method in brief: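 CellTiter-Glo luminescence; PR-UAS-bla HEK293T, 3,000 cells/well; compound + R5020, 16 hr, 37C/5% CO2; 30 min RT before read.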

[11] = qHTS assay to identify small molecule agonists of the progesterone receptor (PR) signaling pathway - cell viability counter screen (AID 1346799; calls by dose curve; further: nearly all actives have a fitted effect of over 45% in size)
Method in brief: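 In parallel with the beta-lactamase readout, cytotoxicity toward PR-UAS-bla HEK293T cells was measured by CellTiter-Glo luminescence following 16 hr compound incubation in 2% charcoal-stripped FBS medium.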

[12] = qHTS assay to identify small molecule antagonists of the TGF-beta/Smad signaling pathway - cell viability counter screen (AID 1346824); further: nearly all actives have a fitted effect of over 50% in size
Method in brief: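 Cytotoxicity counter-screen run in the same wells as the beta-lactamase Smad reporter read: CellTiter-Glo luminescence after 30 min at room temperature. HEK 293T SBE-bla cells had 5 hr compound exposure at 37 C with TGF-beta1 (0.25 ng/mL stock).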

[13] = qHTS assay to identify small molecule agonists of the TGF-beta/Smad signaling pathway - cell viability counter screen (AID 1346829); further: top concentration of the series differs between compounds; nearly all actives have a fitted effect of over 45% in size
Method in brief: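 Compound-treated SBE-bla HEK 293T cells (5 hr, 37 C) were assessed for viability with CellTiter-Glo in parallel with the reporter read.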

[14] = qHTS assay to identify small molecule agonists of the TGF-beta/Smad signaling pathway (AID 1346859; active means well fitted activation curve with a large enough effect in the signal ratio in the repeat runs, not every such curve was filed as active; the % refers to the signal ratio; further: series mostly up to about 77 µM)
Method in brief: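 After overnight seeding, SBE-bla HEK 293T cells are dosed with compounds in DMSO and kept 5 hr at 37 C, 5% CO2. LiveBLAzer-type FRET substrate is then applied for 2 hr at room temperature.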

[15] = Human pregnane X receptor (PXR) small molecule agonists, qHTS cell viability counter screen (AID 1346977); further: nearly all actives have a fitted effect of over 50% in size; further: potency means the concentration at half of the fitted maximal effect
Method in brief: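 Viability counter screen: CellTiter-Fluor signal in PXR-Luc HepG2 cells, 24hr compound exposure, 37C, 5% CO2.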

[16] = target: Estrogen receptor beta (Homo sapiens) (UniProt Q92731); experiment: qHTS assay to identify small molecule agonists of the estrogen receptor beta (ER-beta) signaling pathway (AID 1259377; active means well fitted activation curve with a large enough effect in the signal ratio in the repeat runs, not every such curve was filed as active; the % refers to the signal ratio)
Sequence of Estrogen receptor beta (Homo sapiens) (Q92731 whole entry, looked up): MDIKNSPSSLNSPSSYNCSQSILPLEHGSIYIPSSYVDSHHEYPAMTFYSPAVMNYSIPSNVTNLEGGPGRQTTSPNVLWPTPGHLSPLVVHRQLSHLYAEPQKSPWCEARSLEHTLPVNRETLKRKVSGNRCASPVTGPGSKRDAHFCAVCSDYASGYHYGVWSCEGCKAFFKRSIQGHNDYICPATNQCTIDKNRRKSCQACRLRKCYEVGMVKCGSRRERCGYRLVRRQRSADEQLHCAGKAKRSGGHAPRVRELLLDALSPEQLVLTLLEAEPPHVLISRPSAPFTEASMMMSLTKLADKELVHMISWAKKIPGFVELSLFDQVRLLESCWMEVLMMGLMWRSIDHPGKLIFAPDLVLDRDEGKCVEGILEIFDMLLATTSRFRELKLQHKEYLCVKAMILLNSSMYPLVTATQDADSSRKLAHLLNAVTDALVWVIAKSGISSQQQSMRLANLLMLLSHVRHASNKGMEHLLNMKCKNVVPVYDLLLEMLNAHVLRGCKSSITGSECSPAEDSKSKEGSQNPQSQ
Method in brief: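 qHTS in ER-beta-UAS-bla HEK293T cells: 6 hr settling, then 16 hr compound at 37C, then LiveBLAzer substrate 2 h at RT before fluorescence reading.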

[17] = target: Estrogen receptor beta (Homo sapiens) (UniProt Q92731); experiment: qHTS assay to identify small molecule antagonists of the estrogen receptor beta (ER-beta) signaling pathway (AID 1259378; active means well fitted inhibition curve with a large enough effect in the signal ratio in the repeat runs, not every such curve was filed as active; the % refers to the signal ratio)
Method in brief: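 Antagonist mode: compounds added to beta-lactamase reporter HEK293T ER-beta-UAS cells stimulated with E2 (1nM final), 16 hr at 37C. LiveBLAzer B/G FRET substrate, 2 hours room temperature, fluorescence read-out.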

[18] = target: Estrogen receptor (Homo sapiens) (UniProt P03372); experiment: qHTS assay to identify small molecule agonists of the estrogen receptor alpha (ER-alpha) signaling pathway in the presence of an antagonist (AID 1259383; calls by dose curve; further: top concentration of the series differs between compounds; nearly all actives have a fitted effect of over 15% in size)
Sequence of Estrogen receptor (Homo sapiens) (P03372 whole entry, looked up): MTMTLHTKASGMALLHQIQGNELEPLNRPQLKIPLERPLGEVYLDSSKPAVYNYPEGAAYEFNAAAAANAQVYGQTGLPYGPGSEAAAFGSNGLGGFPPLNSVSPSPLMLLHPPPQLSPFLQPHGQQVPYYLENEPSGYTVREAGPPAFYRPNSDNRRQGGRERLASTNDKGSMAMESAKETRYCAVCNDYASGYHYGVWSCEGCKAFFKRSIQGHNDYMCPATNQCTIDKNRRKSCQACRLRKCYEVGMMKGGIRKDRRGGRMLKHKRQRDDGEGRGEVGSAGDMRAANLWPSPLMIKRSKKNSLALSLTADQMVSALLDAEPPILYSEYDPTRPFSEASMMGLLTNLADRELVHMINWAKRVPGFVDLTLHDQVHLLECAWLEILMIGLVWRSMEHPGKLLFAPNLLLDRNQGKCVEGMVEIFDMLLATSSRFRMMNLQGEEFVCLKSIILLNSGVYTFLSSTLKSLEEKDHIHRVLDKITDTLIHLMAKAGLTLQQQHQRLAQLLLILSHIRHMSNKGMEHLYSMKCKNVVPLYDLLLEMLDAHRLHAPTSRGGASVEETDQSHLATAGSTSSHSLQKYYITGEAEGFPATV
Method in brief: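 Readout was ERE-driven luciferase luminescence in VM7Luc4E2 cells, which express full-length ER-alpha endogenously. Compounds were tested at 15 concentrations for 22hr alongside 10.0nM ICI-182,780 (final concentration).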

[19] = target: Thyrotropin-releasing hormone receptor (Homo sapiens) (UniProt P34981); experiment: qHTS assay to identify small molecule antagonists of the thyrotropin-releasing hormone receptor (TRHR) signaling pathway (AID 1346877; active means well fitted inhibition curve with a large enough effect in the repeat runs, not every such curve was filed as active; further: series mostly up to about 51 µM)
Sequence of Thyrotropin-releasing hormone receptor (Homo sapiens) (P34981 whole entry, looked up): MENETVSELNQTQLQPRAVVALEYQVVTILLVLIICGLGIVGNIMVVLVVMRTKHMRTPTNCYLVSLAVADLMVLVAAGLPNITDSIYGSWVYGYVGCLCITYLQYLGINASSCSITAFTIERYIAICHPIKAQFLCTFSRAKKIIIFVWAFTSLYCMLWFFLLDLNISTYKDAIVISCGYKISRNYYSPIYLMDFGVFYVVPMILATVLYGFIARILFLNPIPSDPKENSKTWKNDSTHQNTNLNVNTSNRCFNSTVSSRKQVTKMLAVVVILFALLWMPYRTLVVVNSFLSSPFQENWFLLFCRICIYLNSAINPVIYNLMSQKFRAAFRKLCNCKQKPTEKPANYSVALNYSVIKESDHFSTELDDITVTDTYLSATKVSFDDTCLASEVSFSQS
Method in brief: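 Kinetic fluorescence (3 min, 1 s resolution) following stimulation with TRH at 1 nM final; HEK293 cells bearing human TRHR; 5 min compound preincubation at RT; concentration-response over 15 points, triplicates.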

[20] = target: Thyrotropin-releasing hormone receptor (Homo sapiens) (UniProt P34981); experiment: qHTS assay to identify small molecule agonists of the thyrotropin-releasing hormone receptor (TRHR) signaling pathway (AID 1346891; calls by dose curve;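 further: HEK293 cells expressing TRHR with calcium dye readout; series mostly up to about 58 µM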)
Method in brief: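 Compounds were tested as agonists at 15 concentrations, in triplicate, on TRHR-Hek293 cells; calcium-sensitive dye fluorescence was recorded for 3 min following addition.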

Measured: Potency

CCCCCCCCCCCCN(CCCCCCCCCCCC)CCCCCCCCCCCC
not listed: [16] | [17] | [18] | [19] | [20]
inactive: all other assays above

COCCc1ccc(OCC(O)CNC(C)C)cc1 (stereo unspecified)
not listed: [1] | [5] | [10] | [18] | [19] | [20]
inactive: all other assays above

N[C@H]1CN(c2c(F)cc3c(=O)c(C(=O)O)cn(C4C[C@H]4F)c3c2Cl)CC12CC2 (stereo partly specified)
not listed: [3] | [14] | [16] | [17]
inactive: all other assays above

CCOC(=O)[C@H](CCc1ccccc1)N[C@@H](C)C(=O)N1[C@H](C(=O)O)C[C@@H]2CCC[C@@H]21
not listed: [1] | [13] | [19]
inactive: all other assays above

CC(C)NCC(O)c1ccc(NS(C)(=O)=O)cc1 (stereo unspecified)
not listed: [1] | [8] | [10] | [17] | [18]
inactive: all other assays above

COC(=O)c1c(Cl)c(Cl)c(C(=O)OC)c(Cl)c1Cl
not listed: [1] | [9] | [12] | [17] | [19] | [20]
inactive: all other assays above

C=C(C)C(=O)OCCCCCCCC(C)C
active: [15] 976 nM
not listed: [1] | [12]
inactive: all other assays above

O=C1OC(=O)C2CCCCC12 (stereo unspecified)
not listed: [3] | [5] | [6] | [11] | [16] | [17] | [19] | [20]
inactive: all other assays above
